{"source": "PubChem BioAssay (NCATS)", "note": "Results filed as inconclusive are left out. Active and inactive are the calls of the source. Calls follow the shape of the dose curve; as a rule, active = well fitted inhibition curve with a large enough effect; inconclusive = small, poorly fitted or top-dose-only effect; inactive = flat fitted curve, though single readings scatter. Potency is read from the fitted curve at half-maximal effect."}
{"test_system": "CP250", "assay": "qHTS profiling for inhibitors of Plasmodium falciparum proliferation (AID 504749); also: nearly all actives have a fitted effect of over 60% in size;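 as to activity, negative = inhibition: 0% = DMSO vehicle and full inhibition = artemisinin control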", "details": "P. falciparum in erythrocytes, SYBR Green DNA, 72 h; series mostly up to 28.7 µM; activity, negative = inhibition: at the top concentration", "summary_of_the_method": "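Three-day growth assay of blood-stage parasites in erythrocytes (0.3% parasitemia, 2.5% hematocrit) at 37 C, 5% CO2, quantified by SYBR Green DNA staining after overnight detergent lysis.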"}
{"smiles": "CCCCCCCC/C=C\\CCCCCCCC(=O)O", "activity, negative = inhibition": "4.75% (inactive)"}
{"smiles": "COC(F)(F)C(Cl)Cl", "activity, negative = inhibition": "1.28% (inactive)"}
{"smiles": "Nc1ncnc2c1ncn2[C@@H]1O[C@H](COP(=O)(O)OP(=O)(O)OP(=O)(O)O)[C@@H](O)[C@H]1O", "activity, negative = inhibition": "10.2% (inactive)"}
{"smiles": "Nc1c(N=Nc2ccc(-c3ccc(N=Nc4cc(S(=O)(=O)O)c5ccccc5c4N)cc3)cc2)cc(S(=O)(=O)O)c2ccccc12", "activity, negative = inhibition": "-15.2% (inactive)"}
{"smiles": "C#CCOc1ccc2c(C)cc(=O)oc2c1", "activity, negative = inhibition": "-0.692% (inactive)"}
{"smiles": "CC(O)CO", "note": "(stereo not given)", "activity, negative = inhibition": "12.5% (inactive)"}
{"smiles": "COc1ccc2c3c1O[C@H]1C[C@@H](O)C=C[C@@]31CCN(C)C2", "activity, negative = inhibition": "14.9% (inactive)"}
{"smiles": "O=S(=O)(O)O", "activity, negative = inhibition": "-5.35% (inactive)"}
{"smiles": "CCCCCCCCCCCCCCCC(=O)OCC(COC(=O)CCCCCCCCCCCCCCC)OC(=O)CCCCCCCCCCCCCCC", "activity, negative = inhibition": "4.43% (inactive)"}
{"smiles": "O=C(O)CN(CCN(CC(=O)O)CC(=O)O)CC(=O)O", "activity, negative = inhibition": "5.03% (inactive)"}
{"smiles": "CCCCCCC(O)C/C=C/CCCCCCCC(=O)O", "note": "(stereo not given)", "activity, negative = inhibition": "-0.265% (inactive)"}
{"smiles": "C=CCSSSCC=C", "activity, negative = inhibition": "-0.137% (inactive)"}
{"smiles": "CCC(=O)NCCC1CCc2ccc3c(c21)CCO3", "note": "(stereo not given)", "activity, negative = inhibition": "4.56% (inactive)"}
{"smiles": "C[C@@H]1CCC2[C@@H](C)[C@@H](O)O[C@@H]3O[C@@]4(C)CC[C@@H]1[C@@]23OO4", "note": "(stereo not given in full)", "Potency": "2.8 nM (active)"}
{"smiles": "CCCCC/C=C\\C/C=C\\CCCCCCCC(=O)O", "activity, negative = inhibition": "7.69% (inactive)"}
{"smiles": "CCCC(=O)O[C@]1(C(=O)CCl)[C@H](C)C[C@@H]2[C@H]3CCC4=CC(=O)C=C[C@]4(C)[C@@]3(F)C(=O)C[C@@]21C", "Potency": "1580 nM (active)"}
{"smiles": "CCOc1ccc(N=Nc2ccc(N)cc2N)cc1", "activity, negative = inhibition": "-11.5% (inactive)"}
{"smiles": "NC(=O)c1ncn(C2OC(CO)C(O)C2O)n1", "note": "(stereo not given)", "activity, negative = inhibition": "-1.82% (inactive)"}
{"smiles": "COCC(=O)Nc1cc(Sc2ccccc2)ccc1N=C(NC(=O)OC)NC(=O)OC", "activity, negative = inhibition": "-5.46% (inactive)"}
{"smiles": "CC1=C(/C=C/C(C)=C/C=C/C(C)=C/C=C/C=C(C)/C=C/C=C(C)/C=C/C2=C(C)CCCC2(C)C)C(C)(C)CCC1", "activity, negative = inhibition": "-0.999% (inactive)"}
{"smiles": "Cc1ccccc1OCC(O)CNCCOc1ccc(C(N)=O)cc1", "note": "(stereo not given)", "activity, negative = inhibition": "-4.77% (inactive)"}
{"smiles": "CCCCCCCC(=O)O", "activity, negative = inhibition": "4.81% (inactive)"}
{"smiles": "CC1=CCC(C(C)(C)O)CC1", "note": "(stereo not given)", "activity, negative = inhibition": "3.11% (inactive)"}
{"smiles": "CC(NNC(=O)c1ccccc1)c1ccccc1", "note": "(stereo not given)", "activity, negative = inhibition": "5.05% (inactive)"}
{"smiles": "CCOc1ccc2c(c1)C(C)=CC(C)(C)N2", "activity, negative = inhibition": "-26% (inactive)"}
{"smiles": "CO[C@H]1C[C@@H]2CC[C@@H](C)[C@@](O)(O2)C(=O)C(=O)N2CCCC[C@H]2C(=O)O[C@H]([C@H](C)C[C@@H]2CC[C@@H](OCCO)[C@H](OC)C2)CC(=O)[C@H](C)/C=C(\\C)[C@@H](O)[C@@H](OC)C(=O)[C@H](C)C[C@H](C)/C=C/C=C/C=C/1C", "Potency": "3160 nM (active)"}
{"smiles": "COC(=O)CCC(=O)CN", "activity, negative = inhibition": "5.08% (inactive)"}
{"smiles": "Cc1ccccc1", "activity, negative = inhibition": "12.4% (inactive)"}
{"smiles": "CCCCC(C)(O)C/C=C/[C@H]1[C@H](O)CC(=O)[C@@H]1CCCCCCC(=O)OC", "note": "(stereo not given in full)", "activity, negative = inhibition": "3.59% (inactive)"}
{"smiles": "O=C(O)c1cc(O)c2c(c1)[O][Bi][O]2", "activity, negative = inhibition": "-21.9% (inactive)"}
